# Test results taken from the supplement of paper PMC6555819.
# Tested on: VDR:RXRa (NR concentration 270 nM, RXRa partner concentration 90 nM)
# Assay: PBM binding z-score (relative to random genomic background probes); higher = stronger binding; sequences stand for … in GC…GCGATTGACAGCGTAGAATGAAGG
# Protocol: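 Protein-binding microarray (Agilent 4x180K custom design, double-stranded 60-nt probes: 5' GC cap, 34-nt variable region, 24-nt constant primer region; full probe sequence given). Purified or IVT nuclear receptor:RXRα heterodimers (3:1 NR:RXRα, mostly 270:90 nM) or homodimers were incubated for 1 h in PBS with 2% milk and no ligand, then detected with Alexa488 antibodies. Fluorescence from o1-orientation probes (~5 replicates averaged) was converted to z-scores against 500 random hg19 background probes. Variable regions are seed direct-repeat (DR0–DR5) sites, all their single-nucleotide variants and half-site ablations.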
row,Sequence,PBM binding z-score
1,TCTAGTTCGTCACGGAGGTCACACACGACGGGTA,4.68
2,ACTAGTTGGTCAGCTGGGGTCACACACAATTCGG,4.93
3,AGTCGGAGGACAAAGGTCAGAGCTACGCCAGTGA,3.28
4,CTATGTAGGTTAAGGGGGTCATTAAGTTTGAAAG,7.64
5,TCTGCTAGGTCAGGTGGTCAGCTAACGAGCTGCC,0.132
6,CGAACTAGGTTAAAGGACAGTGAAAGGCGACGTA,-0.216
7,CAAACTAGGTCACCGGAAAGTCAAAGTCCGCATG,2.61
8,TATACAGGGTCTAAGGCCAGAGTACGAATGTCGA,0.486
9,CGTCAAAGTTCAAGTTAACGTAACAGAAAGCAGC,4.32
10,CGAACTAGGTCACCAGGGCAGTGAAGAGGTTGGA,2.32
11,ACTCGGAGGATAAAGGTCAGAGCTACGCCAGTGA,2.36
12,TCGAGGAGGTTACGGGGGCATTCAGGGATGAAGA,5.08
13,CGTCCAAGGTCAGCAGGTGAGTGAAAGCGACGTG,2.67
14,CCTACTGGGCCAAGCTCATTGATCAGTCAAAGCA,-0.667
15,CCTAGTTGGTCAGGAAGTCACACACCGGATATGA,0.604
16,CGTCCAAGGTCATAGGAGGTCATTGAAGACAGAT,7.27
17,CCGGGTAGGTTACGAGGGGGCATTCAGTGCGAAT,5.31
18,CCTACTGGGCCACGAAAGGTCCTTGATTCAGTGA,-0.615
19,GCTGCTAGGTCAGGTTGGTCTGCTAACGGGTACG,0.509
20,TAGCCTAGGTCATTGGGCCAGTATAGTACGCATC,2.11

row,Sequence,PBM binding z-score
1,GCTGCTAGGTCAGGATGGTCAGCTAACGGGTACG,0.56
2,CCGAGTAGGTTACGAAGGGGCATTCAGTGCGAAT,3.08
3,CCTACTGGGCCAAAGGTCCTTGATTCCAATGCTC,-0.303
4,CGAACTAGGTCAAAGCACAGTGAAAGGCGACGTA,1.2
5,CGAACTAGGTCACTAGGACAGTGAAGAGGTTGGA,1.18
6,ATATGTAGGTGAAGGGTCATTCAGGTTGGTTCGC,5.46
7,CCGACTGGGGCAAAGGTTACCATGCTCAGTACGA,1.64
8,CAGCCTAGGTGAGGGCCAGTATAGGAGGAACGTT,-0.634
9,TTACAAAGGTGAGCTGAGGTCGTTGATCCAACTC,5.58
10,CGAACTAGGTCACCAGGACAGTTAAGAGGTTGGA,2.11
11,CGAACTAGCTCACCAGGACAGTGAAGAGGTTGGA,-0.616
12,GCTCGGGGGACAAGGTCAGAGCTTTGTCCGTAGA,3.07
13,TCGAGTAGGTTACGGGGGCATTCCGGGATGAAGA,3.83
14,CCTAGTGGGTCAGGAGGTCACACACCGGATATGA,4.65
15,CGTCCAAGGTCAACGCTAGGTCAGTGAAAGCATT,5.09
16,GATACAGGGTCATCTAGAGGCCAGAGTATGGAAA,5.14
17,CGTCTAAGTTCAAGGTAACGTAACAGAAAGCAGC,3.43
18,CCTTACGGGTCAAGGTAATAGCACGGGTGGTACG,2.65
19,CCTTACGGGTCTCTCCAGGTTATAGCATCGGAGT,0.117
20,TAGCCTAGGTCATTCAGGGGGCAGTATAGAAAGC,4.82
